Assay in all cases: NCI-60 one-dose screen, 48 h (100 = growth as untreated, 0 = no growth, -100 = all killed)
Conditions in all cases: 10 µM unless noted

The subject of experiment [1] is HCT-15 colon.
The test system of experiment [2] is HT29 colon.
Experiment [3] deals with SNB-75 CNS.
Experiment [4] concerns SNB-19 CNS.
The test system of experiment [5] is PC-3 prostate.
The test system of experiment [6] is SK-MEL-5 melanoma.
Experiment [7] deals with UACC-62 melanoma.
The subject of experiment [8] is SK-MEL-28 melanoma.
In experiment [9] the test system is SK-MEL-2 melanoma.
For experiment [10], the system named is EKVX NSCLC.
Experiment [11] deals with SN12C renal.
Experiment [12] concerns UO-31 renal.
Experiment [13] deals with TK-10 renal.
For experiment [14], the system named is ACHN renal.
The test system of experiment [15] is CAKI-1 renal.
Experiment [16] has as its system A498 renal.
For experiment [17], the system named is CCRF-CEM leukemia.
Experiment [18] concerns MOLT-4 leukemia.
Experiment [19] relates to U251 CNS.
The subject of experiment [20] is LOX IMVI melanoma.

About 83,000 compounds went through this panel and 20% of them were active in at least one assay; those are over-represented in the sample as a whole.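 Percent growth is the endpoint: 0 to 100 indicates growth inhibition (40 means 60% inhibition), 0 means no net growth, and negative values indicate cell death.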 Values without a mark were called inactive. Calls of active or inactive are those of the source. Rule for the calls: active = growth percent below 10; inactive = the rest.

As to `COc1ccc(-c2cc(NC(=O)Nc3ccc(O)cc3)no2)cc1`, the growth in [1] is 49.5%; in experiment [2] it was 98.8%; in experiment [3], 62.6%; in experiment [4], 91.5%; in experiment [5], 57.6%; in experiment [6], 82.3%. For the same compound, the growth was 44.5% in experiment [7]; 101% in experiment [8]; 102% in experiment [9]; 77.2% in experiment [10]; 74.8% in [11]; 41.9% in [12]. In addition, the growth in [13] is 96.9%; in experiment [14], 55.4%; in [15] it was 31.2%; in experiment [16] it was 30.9%; in [17], 31%; in experiment [18], 19.2%.

On to `COc1ccc(-c2cc(-c3cccnc3)nc3sc4c(=O)n(-c5ccc(C)cc5)nnc4c23)cc1OC`, for which the growth is 103% in [1]; 105% in [2]; 85.8% in experiment [3]; 104% in experiment [19]; 95.8% in experiment [5]; 97.4% in experiment [6]. Besides, the growth in [7] was 98.7%; in [20], 97.2%; in experiment [8], 99.9%; in experiment [9] it was 107%; in experiment [10] it was 103%; in [11], 94.6%. Further, the growth was 81.1% in experiment [12]; 115% in experiment [13]; 93.7% in experiment [14]; 83.1% in experiment [15]; 88.8% in experiment [16]; 104% in experiment [17].

Take `O=[N+]([O-])c1cccc(C2CC(c3ccccc3)=Nc3ccccc3S2)c1` (centres undefined): the growth in [1] was 84.7%; in [2] it was 44.1%; in [3], 68.2%; in [4], 87.2%; in experiment [5] it was 77.4%; in [6], 94.8%. In addition, the growth in [7] was 88.4%; in experiment [8] it was 96.4%; in experiment [9] it was 95.4%; in experiment [11], 95.5%; in experiment [12] it was 59.7%; in experiment [13], 124%. Moreover, the growth was 90.9% in experiment [14]; 91.6% in [15]; 96.3% in experiment [16]; 22.6% in experiment [17]; 64.2% in [18].

`O=c1c(/C=C/c2ccco2)nnc(SCCN2CCOCC2)n1/N=C/c1ccc([N+](=O)[O-])cc1`: the growth was 99% in [1]; 106% in experiment [2]; 99.9% in experiment [3]; 104% in experiment [19]; 96.5% in experiment [5]; 91.1% in experiment [6]. Also, the growth in experiment [7] is 96.2%; in experiment [20], 106%; in experiment [8], 104%; in experiment [9] it was 106%; in [10], 81.6%; in [11], 102%. The growth was 71.3% in experiment [12]; 154% in [13]; 99.7% in experiment [14]; 106% in experiment [15]; 103% in experiment [16]; -20.4% (active) in [17]. Also, the growth in experiment [18] was 81.2%.

Turning to `COc1ccc2[nH]c(=O)c(/C=C/C(=O)c3ccc(Nc4nccc(-c5ccc6ccccc6c5)n4)cc3)cc2c1`, the growth is 110% in experiment [1]; 102% in [2]; 95.7% in [3]; 91.9% in experiment [4]; 98.2% in experiment [5]; 101% in experiment [6]. Besides, the growth was 88.7% in [7]; 108% in [8]; 102% in experiment [9]; 94.5% in experiment [11]; 93.2% in [12]; 103% in [13]. The growth was 103% in [14]; 98% in experiment [15]; 89.7% in experiment [16]; 86.4% in [17]; 101% in experiment [18].

Regarding `CN(C)c1ccc(/C=C\C2=[N+](C)c3ccccc3C2(C)C)cc1`, the growth was 63.2% in experiment [1]; 10.5% in experiment [2]; 31.3% in experiment [3]; 11% in experiment [19]; -4.73% (active) in experiment [5]; 3.41% (active) in experiment [6]. Besides, the growth is 15.9% in [7]; 16.1% in experiment [20]; 37.5% in experiment [8]; -3.85% (active) in experiment [9]; 8.84% (active) in experiment [10]; -1.45% (active) in experiment [11]. The growth in experiment [12] was 55%; in experiment [13] it was 27.8%; in experiment [14], 4.49% (active); in experiment [15] it was 13.4%; in experiment [16], 48.2%; in experiment [17], 14.6%. The growth in [18] is 15.7%.

Turning to `CCOC(=O)c1nc(Nc2cc(C)[nH]n2)c2ccccc2n1`, the growth in [1] was 73.4%; in experiment [2], 103%; in experiment [3], 16.9%; in [4] it was 115%; in [5], 93.3%; in [6] it was 105%. Further, the growth in experiment [7] is 91.1%; in [8], 93.2%; in experiment [9] it was 89.4%; in experiment [11], 97%; in experiment [12], 76.7%; in experiment [13] it was 77.3%. Moreover, the growth is 73.4% in experiment [14]; 37.7% in experiment [15]; 62.4% in [16]; 96.9% in [17]; 102% in experiment [18].

As to `CNC(=O)c1cc(Oc2ccc3nc(NC(=O)Nc4ccc(N5CCC(N(C)C)CC5)cc4)sc3c2)ccn1`, the growth in [1] was 74.8%; in experiment [2] it was 20.1%; in experiment [3], 86.4%; in [19], 57.6%; in [5] it was 95.1%; in [6] it was 86.1%. In addition, the growth was 99.2% in [7]; 69.9% in experiment [20]; 87.7% in experiment [8]; 117% in experiment [9]; 115% in experiment [10]; 92.3% in [11]. Besides, the growth was 87.7% in experiment [12]; 115% in experiment [13]; 74.1% in experiment [14]; 90.1% in experiment [15]; 81.6% in experiment [16]; 66.5% in [17]. In addition, the growth in [18] is 61.4%.

For the origin of these results see PubChem BioAssay (NCI).
